Reference: PubChem BioAssay (NCATS)
Records with an inconclusive call do not appear. The source made the active and inactive calls. Calls come from the whole dose curve; as a rule, active = well fitted inhibition curve with a large enough effect; inconclusive = small, poorly fitted or top-dose-only effect; inactive = flat fitted curve, though single readings scatter.

Assays:
[1] = tested on: KB-3-1; experiment: Cytotoxic Profiling of Annotated Libraries Using Quantitative High-Throughput Screening (AID 1296008); settings: Five cell lines viability, CellTiter-Glo ATP luminescence, 48-72 h; max response: active compounds read low
Outline: (§1)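 Cytotoxicity was measured as CellTiter-Glo ATP luminescence, read after 10 min at room temperature. Compound treatment of the cells lasted 48 or 72 hr at 37 degrees Celsius in a qHTS format.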

[2] = tested on: NIH3T3; experiment: as above; settings: Five cell lines viability, CellTiter-Glo ATP luminescence, 48-72 h; max response: active compounds read low
Outline: as §1

[3] = tested on: HACAT; experiment: qHTS assay to identify novel small-molecules to repurpose for Merkel cell carcinoma treatment (AID 1296009); settings: MCC and control cell lines, CellTiter-Glo viability, 72 h; at 44.8 µM (top of the series) unless noted
Outline: (§2)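 Cell viability, measured as CellTiter-Glo luminescence, was normalized between DMSO and no-cell wells. The cells had been exposed to 8- or 11-point compound dilutions for 72 hr at 37 degree celsius.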

[4] = tested on: MCC-13; experiment: as above; settings: MCC and control cell lines, CellTiter-Glo viability, 72 h; series mostly up to 46 µM
Outline: as §2

[5] = tested on: MKL-1; experiment: as above; settings: MCC and control cell lines, CellTiter-Glo viability, 72 h; series mostly up to 46 µM
Outline: as §2

[6] = tested on: MKL-2; experiment: as above; settings: MCC and control cell lines, CellTiter-Glo viability, 72 h; series mostly up to 46 µM
Outline: as §2

[7] = tested on: UISO; experiment: as above; settings: MCC and control cell lines, CellTiter-Glo viability, 72 h; series mostly up to 46 µM
Outline: as §2

[8] = tested on: MCC-26; experiment: as above; settings: MCC and control cell lines, CellTiter-Glo viability, 72 h; series mostly up to 46 µM
Outline: as §2

[9] = tested on: NIH3T3; experiment: as above; settings: MCC and control cell lines, CellTiter-Glo viability, 72 h; at 44.8 µM (top of the series) unless noted
Outline: as §2
% is set by controls: 0 for no effect and ±100 for the full control effect; potency is the fitted concentration of half-maximal effect.
Note: nearly all actives have a fitted effect of over 60% in size.

C[C@](Cc1c[nH]c2ccccc12)(NC(=O)OC1C2CC3CC(C2)CC1C3)C(=O)NC[C@H](NC(=O)CCC(=O)O)c1ccccc1 (stereo partly drawn)
inactive: max response [1] -2.86% | max response [2] -5.4% | outcome [3] | Potency [4] | Potency [5] | Potency [6] | Potency [7]

NC1=N[C@H]2[C@H](CS[C@H]2CCCCC(=O)O)N1
inactive: outcome [1] | max response [2] -0.4% | outcome [3] inactive [at 17.4 µM] | Potency [4] | Potency [8] | Potency [5] | Potency [6] | Potency [7]

COC(=O)C1C2CC3c4[nH]c5cc(OC)ccc5c4CCN3CC2CC(OC(=O)c2cc(OC)c(OC)c(OC)c2)C1OC (stereo not drawn)
inactive: max response [1] 3.89% | max response [2] -9.23% | outcome [3] | Potency [4] | Potency [8] | Potency [5] | Potency [6] | Potency [7]

CC(=CC(=O)Nc1ccccc1C(=O)O)c1ccc2ccccc2c1
inactive: max response [1] -21% | max response [2] -22.4% | outcome [3] | Potency [4] | Potency [8] | Potency [5] | Potency [6] | Potency [7]

NC[C@H]1O[C@H](O[C@H]2[C@@H](O)[C@@H](O[C@H]3O[C@H](CO)[C@@H](O)[C@H](N)[C@@H]3O)[C@H](N)C[C@@H]2N)[C@H](N)C[C@H]1O
inactive: max response [1] 1.19% | max response [2] -1.89% | outcome [3] | Potency [4] | Potency [5] | Potency [6] | Potency [7]

C[C@]12C=CC(=O)N[C@@H]1CC[C@H]1[C@H]3CC[C@@H](C(=O)Nc4cc(C(F)(F)F)ccc4C(F)(F)F)[C@@]3(C)CC[C@@H]12
inactive: max response [1] -3.32% | outcome [2] | outcome [3] | Potency [4] | Potency [5] | Potency [6] | outcome [9] | Potency [7]

O=C(O)CCCCC(CCSCc1ccccc1)SCc1ccccc1 (stereo not drawn)
inactive: outcome [1] | max response [2] 2.24% | outcome [3] | Potency [4] | Potency [8] | Potency [5] | Potency [7]

CC(=O)N1CCN(c2ccc(OCc3nn(C)c(C)c3-c3cccc4c(CCCOc5cccc6ccccc56)c(C(=O)O)n(Cc5cccnc5)c34)cc2)CC1
inactive: outcome [1] | max response [2] -8.89% | outcome [3] | Potency [4]
active: Potency [8] 16.6 µM | Potency [5] 3.32 µM | Potency [6] 0.296 µM | Potency [7] 1.18 µM

Nc1cccc2c1C(=O)N(C1CCC(=O)NC1=O)C2=O (stereo not drawn)
inactive: max response [1] -7.31% | max response [2] -1.24% | outcome [3] | Potency [4] | Potency [8] | Potency [5] | Potency [6] | Potency [7]

Cc1cc(-c2nnc3n2CCCCC3)c(C)n1-c1ccccc1
active: Potency [6] 20.9 µM
inactive: max response [1] -0.0627% | max response [2] 1.52% | outcome [3] | Potency [4] | Potency [8] | Potency [5] | Potency [7]

O=C(C[C@@H]1CC=CCCC(=O)O[C@H](c2ccccc2)CNC1=O)NCc1ccc(Cl)cc1
inactive: outcome [1] | max response [2] -2.63% | outcome [3] | Potency [4] | Potency [8] | Potency [5] | Potency [6] | Potency [7]

OC[C@@H](O)[C@@H](O)[C@H](O)[C@@H](O)CO
inactive: outcome [1] | max response [2] -2.12% | outcome [3] | Potency [4] | Potency [8] | Potency [5] | Potency [6] | Potency [7]

C[C@H](NC(=O)Cc1cc(F)cc(F)c1)C(=O)N[C@H](C(=O)OC(C)(C)C)c1ccccc1
inactive: max response [1] -8.93% | max response [2] -8.45% | outcome [3] | Potency [4] | Potency [5] | Potency [6] | Potency [7]

CCCNS(=O)(=O)Nc1ncnc(OCCOc2ncc(Br)cn2)c1-c1ccc(Br)cc1
inactive: outcome [1] | max response [2] -4.31% | outcome [3] | Potency [4] | Potency [8] | Potency [5] | Potency [6] | Potency [7]

CC(=O)SCC(Cc1ccccc1)C(=O)NCC(=O)OCc1ccccc1 (stereo not drawn)
inactive: max response [1] 3.33% | max response [2] -4.22% | outcome [3] | Potency [4] | Potency [8]
active: Potency [6] 0.209 µM | Potency [7] 14.8 µM

CC(N[C@H]1CCCC[C@H]1NC(=O)c1ccc(Cl)cc1)c1cccc2ccccc12 (stereo partly drawn)
active: Potency [6] 0.418 µM
inactive: max response [1] 1.61% | max response [2] -12.9% | outcome [3] | Potency [4] | Potency [8] | Potency [7]

C[C@H]1C[C@H]2[C@@H]3CCC4=CC(=O)C=C[C@]4(C)[C@@H]3C(=O)C[C@]2(C)[C@@]1(O)C(=O)CO
inactive: max response [1] 4.3% | outcome [2] | outcome [3] | Potency [4] | Potency [5] | Potency [6] | outcome [9] | Potency [7]

OCCNC1CCCc2c1[nH]c1ccc(-c3ccccc3)cc21 (stereo not drawn)
inactive: outcome [3] | Potency [4] | Potency [8]
active: Potency [1] 14.6 µM | Potency [2] 16.4 µM | Potency [6] 26.4 µM

CCCCCCCCCCCCCCCC(=O)OC[C@@H](NC(=O)C(Cl)Cl)[C@H](O)c1ccc([N+](=O)[O-])cc1
inactive: outcome [1] | max response [2] 0.666% | outcome [3] | Potency [4] | Potency [5] | Potency [6] | Potency [7]
